Here are results for 12 molecules from PubChem BioAssay (NCI).

Holding throughout (assay): NCI-60 one-dose screen, 48 h (100 = growth as untreated, 0 = no growth, -100 = all killed)
What all share (details): 10 µM

In experiment [1] the test system is RPMI-8226 leukemia.
Experiment [2] deals with OVCAR-8 ovarian.
The test system of experiment [3] is OVCAR-5 ovarian.
Experiment [4] deals with OVCAR-4 ovarian.
The subject of experiment [5] is SK-OV-3 ovarian.
Experiment [6] has as its system IGROV1 ovarian.
For experiment [7], the system named is OVCAR-3 ovarian.
Experiment [8] has as its system HS 578T breast.
The subject of experiment [9] is NCI/ADR-RES ovarian.
The subject of experiment [10] is SR leukemia.

This is part of a sample that, as a whole, favours compounds with a hit. Of some 83,000 tested, about 20% had one in any assay.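 Activity criterion: percent growth below 10, measured after cells in 96-well plates were exposed to a single compound concentration for 48 hours.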 Values without a mark were called inactive. Calls of active or inactive are those of the source.

Turning to `CCC(=O)Oc1ccc(/C=N/NC(N)=S)nc1`, the growth is 50.3% in experiment [1]; 23.5% in experiment [2]; 108% in experiment [3]; 56.2% in experiment [4]; 78% in [5]; 45% in experiment [6]. Moreover, the growth in experiment [7] is 57.3%; in experiment [8], 117%; in experiment [9] it was 25.1%.

`CCOC(=O)[C@]1(Br)CC[C@@]1(Br)C(=O)OCC`: the growth was 96.8% in experiment [1]; 95.6% in [2]; 104% in experiment [3]; 101% in [4]; 112% in [5]; 52.1% in experiment [6]. The growth in [7] is 133%; in [8], 102%; in experiment [9] it was 107%.

With `COc1ccc2c(c1)[nH]c1c(/C=C/c3ccccc3)nccc12`, the growth in [10] was 29.3%; in experiment [1] it was 25.2%; in experiment [3] it was 74.2%; in experiment [4] it was 21.4%; in [5], 65.1%; in [6] it was -15.7% (active). The values for the growth in [7], in experiment [8] and in experiment [9] were 73.4%, 70.4% and 53.4%, respectively.

In the case of `Cc1cc(O)c2c(c1O)C(=O)C13C(=C2O)C(=O)C2C(O)C1C1C(O)C3C(=O)C3=C(O)c4c(O)cc(C)c(O)c4C(=O)C321` (stereo not drawn), the growth in experiment [10] was 12.6%; in experiment [1], -4.03% (active); in experiment [3], -50.6% (active); in [4] it was 27.8%; in experiment [5], -13.1% (active); in experiment [6] it was 10.3%. The growth in experiment [7] is -39.1% (active); in experiment [8], -55.2% (active); in experiment [9] it was -17% (active).

Regarding `O=C1C(Cl)=C(Cl)C(Cl)(Cl)C(Cl)C1(Cl)Cl` (stereo not drawn), the growth was 90.2% in experiment [10]; 98.1% in [1]; 106% in [2]; 102% in experiment [3]; 103% in [5]; 90.9% in experiment [6]. Also, the figures for the growth in [7], in [8] and in experiment [9] were 112%, 109% and 104%, respectively.

As for `Nc1nc(N)c2cc(Sc3ccc4ccccc4c3)ccc2n1`, the growth in experiment [10] was -26.3% (active); in experiment [1] it was -11.9% (active); in experiment [2], 34.8%; in [3] it was 50.5%; in [5], 62.3%; in experiment [6], 27.8%. In addition, the growth was 38.8% in experiment [7], 61.7% in experiment [8] and 43.9% in experiment [9].

Regarding `S=C1SCN(CCc2ccccc2)CN1CCc1ccccc1`, the growth is 61.2% in experiment [10]; 55.8% in experiment [1]; 100% in [2]; 112% in [3]; 105% in experiment [6]; 116% in experiment [7]. Further, the growth is 105% in experiment [8] and 102% in experiment [9].

For `ClCCn1c(CCl)nc2ccc(Cl)cc21`, the growth in experiment [10] was -32.4% (active); in experiment [1], -22.2% (active); in experiment [2] it was -33% (active); in [3] it was -22.9% (active); in [4], -18.9% (active); in experiment [6], -62.5% (active). For the same molecule, the growth was -89.6% (active) in [7], -10.9% (active) in experiment [8] and 2.35% (active) in [9].

On to `COc1cc(N)ccc1Nc1c2ccccc2nc2ccccc12`, for which the growth in experiment [10] was 10.1%; in experiment [2], 66.1%; in [3], 110%; in [4], 5.09% (active); in experiment [5], 93.9%; in [6] it was 60.8%. For the same molecule, the growth in [7] was 80.6%; in experiment [8] it was 102%; in experiment [9] it was 92.7%.

Consider `Cc1cc(N=C2C=CC(=[N+](C)C)C=C2)c(N)cc1N`, for which the growth is 65.7% in [1]; 92.8% in experiment [2]; 95.6% in experiment [3]; 82.3% in experiment [4]; 105% in [5]; 109% in experiment [6]. In addition, the results for the growth in experiment [7], in experiment [8] and in [9] were 16.5%, 94.5% and 80.4%, respectively.

As for `Cn1ncc2cc3c(Nc4ccc(Cl)cc4)cccc3nc21`, the growth in [10] is 84.8%; in experiment [1] it was 79%; in experiment [2] it was 89.8%; in experiment [3], 109%; in [4], 88.2%; in experiment [5], 94.7%. Also, the growth in experiment [6] is 95.8%; in [7], 94.1%; in [8], 89%; in experiment [9], 89.1%.

In the case of `O=C(CNS(=O)(=O)Cc1ccccc1)NNc1ccccc1`, the growth in experiment [10] was 39.2%; in experiment [1], 62.4%; in experiment [2], 58.4%; in experiment [3] it was 68.6%; in experiment [4], 42.6%; in experiment [5], 78.7%. In addition, the growth in [6] is 65.5%; in [7], 86.8%; in [9], 67%.
